Test results as given in PubChem BioAssay (EPA / NIEHS).
Inconclusive results are not listed. Activity calls are given as the source filed them. The calls were made as follows, unless noted: active = hit-call score of the fitted dose curve at least 0.9, where 1 is the maximum; inactive = score below 0.9.

What was measured:
[1] = ATG_M_06_TRANS: Attagene TRANS-FACTORIAL HepG2 Assay for M06 Transcription Factor (Internal Marker) (AID 2282983; active = hit-call score of the fitted dose curve at least 0.9, where 1 is the maximum;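 also: reporter transcript level by RT-PCR then capillary electrophoresis fluorescence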); settings: HepG2 Attagene TRANS M06 internal marker reporter
Summary of the method: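 Read-out: fluorescent reporter cDNA fragments resolved by capillary electrophoresis after RT-PCR and HpaI cut. Source cells were HepG2 carrying transfected multi-reporter GAL4 constructs, dosed 24 h. Increase over DMSO control analysed.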

[2] = target: Nuclear receptor subfamily 4 group A member 2 (Homo sapiens) (UniProt P43354); assay: ATG_NURR1_TRANS: Attagene TRANS-FACTORIAL HepG2 Assay for human Nuclear Receptor Related Protein 1 (NURR1) (AID 2282985; active = hit-call score of the fitted dose curve at least 0.9, where 1 is the maximum); settings: HepG2 Attagene TRANS reporter, mRNA readout
Summary of the method: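 Reporter transcript induction, measured by RT-PCR with fluorescent labelling, HpaI digestion and capillary electrophoresis, after 24 hr dosing of human HepG2 cells transiently expressing an exogenous NR-Gal4 fusion with GAL4-UAS-driven reporters; DMSO as baseline.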

[3] = target: Transcriptional activator Myb (Homo sapiens) (UniProt P10242); assay: ATG_Myb_CIS: Attagene CIS-FACTORIAL HepG2 Assay for human Myeloblastosis (Myb) Proto-Oncogene Transcription Factor (AID 2282986); settings: HepG2 Attagene CIS-FACTORIAL Myb reporter transcription; actives raise or lower the signal
Summary of the method: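 Using HepG2 liver cells bearing transiently transfected cis-promoter reporter constructs, the assay measures induction or loss of reporter mRNA after 24 hours of dosing. Detection used fluorescently labeled RT-PCR products separated by capillary electrophoresis.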

[4] = target: Nuclear respiratory factor 1 (Homo sapiens) (UniProt Q16656); assay: ATG_NRF1_CIS: Attagene CIS-FACTORIAL HepG2 Assay for human Nuclear Respiratory Factor 1 (NRF1) Orphan Gene (AID 2282987); settings: HepG2 NRF1 cis-element reporter, Attagene multiplex; actives raise or lower the signal
Summary of the method: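 Reporter mRNA induction or loss in HepG2 cells after 24 h dosing; cis-regulated reporter constructs report endogenous transcription-factor activity. Quantified by RT-PCR/capillary electrophoresis fluorescence, DMSO-referenced.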

[5] = ATG_NFI_CIS: Attagene CIS-FACTORIAL HepG2 Assay for human Nuclear Factor I (NFI) (AID 2282989); settings: HepG2 cis-regulatory reporter, NFI response element transcription; actives raise or lower the signal
Summary of the method: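 Cells: human liver HepG2, transiently transfected with promoter-regulated reporter transcription units. Exposure 24 h. Detection: fluorescent RT-PCR products separated by capillary electrophoresis, normalised to DMSO negative control.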

[6] = target: Myc proto-oncogene protein (Homo sapiens) (UniProt P01106); assay: ATG_Myc_CIS: Attagene CIS-FACTORIAL HepG2 Assay for human Myelocytomatosis (Myc) Proto-Oncogene Transcription Factor (AID 2282990); settings: HepG2, Attagene cis-reporter transcription factor activity; actives raise or lower the signal
Summary of the method: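 After 24 h chemical treatment of HepG2 cells carrying multiplexed cis-regulated reporter constructs, reporter transcripts quantified by RT-PCR and capillary electrophoresis of fluorescent fragments. Gain or loss fitted against DMSO baseline.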

[7] = ATG_NF_kB_CIS: Attagene CIS-FACTORIAL HepG2 Assay for human Nuclear Factor Kappa B (NF-kB) (AID 2282991); settings: HepG2 Attagene cis-factorial NF-kB reporter mRNA; actives raise or lower the signal
Summary of the method: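 DMSO served as negative control and baseline for bidirectional curve fitting. Transiently transfected HepG2 cells were dosed for 24 h, then reporter transcripts were measured by RT-PCR with capillary electrophoresis detection.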

[8] = ATG_Oct_MLP_CIS: Attagene CIS-FACTORIAL HepG2 Assay for human Octamer-Binding Transcription Factor (Oct) (AID 2282993); settings: HepG2 Attagene cis-factorial Oct reporter, mRNA; actives raise or lower the signal
Summary of the method: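 HepG2, transient MRTU transfection, cis promoter elements; 24 h dosing; RT-PCR/CE fluorescence read-out of reporter mRNA; fit both directions vs DMSO.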

[9] = BSK_3C_TissueFactor: BioMAP Diversity Plus: 3C Assay for Tissue Factor Biomarker Activity (AID 2282997); settings: BioMAP 3C HUVEC, tissue factor biomarker readout; actives raise or lower the signal
Summary of the method: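 HUVEC, 3C system, 24 h post-dose; Tissue Factor by ELISA; bidirectional fit vs DMSO baseline.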

[10] = BSK_3C_uPAR: BioMAP Diversity Plus: 3C Assay for Urokinase-type plasminogen activator receptor (uPAR) Biomarker Activity (AID 2282998); settings: BioMAP 3C HUVEC, uPAR biomarker ELISA; actives raise or lower the signal
Summary of the method: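 A multiplexed primary-cell system built on human umbilical vein endothelium was used, with chemical present for 24 h before reading. Cell-surface uPAR was detected by ELISA; signal change in either direction counted against DMSO.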

[11] = BSK_3C_VCAM1: BioMAP Diversity Plus: 3C Assay for Vascular cell adhesion molecule 1 (VCAM1) Biomarker Activity (AID 2282999); settings: BioMAP 3C HUVEC, VCAM1 ELISA, cytokine-stimulated; actives raise or lower the signal
Summary of the method: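 Activity fitted in both directions relative to DMSO, with ELISA measurement of the surface marker on primary HUVEC (3C) at 24 h post-treatment; parallel SRB staining (0.1% SRB, TCA-fixed, 560 nm) flagged overt cytotoxicity.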

[12] = BSK_4H_Eotaxin3: BioMAP Diversity Plus: 4H Assay for Eotaxin 3 Biomarker Activity (AID 2283000); settings: primary human endothelial cells (HUVEC); actives raise or lower the signal
Summary of the method: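 Readout is Eotaxin-3 (CCL26) level by ELISA in primary human umbilical vein endothelial cells harvested 24 h after chemical exposure; activity fitted in both directions against DMSO control.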

[13] = read-out: Intercellular Adhesion Molecule 1 (ICAM1), ICAM1 (gene 3383); assay: BSK_3C_ICAM1: BioMAP Diversity Plus: 3C Assay for Intercellular Adhesion Molecule 1 (ICAM1) Biomarker Activity (AID 2283003); settings: primary human endothelial cells (HUVEC); actives raise or lower the signal
Summary of the method: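 ELISA readout of ICAM1 in human umbilical vein endothelial cells in the 3C system, taken 24 h post-dose. Gain or loss of signal versus DMSO was fitted in both directions, with SRB total-protein staining run in parallel.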

[14] = target: human Peroxisome Proliferator-activated Receptor alpha (PPARa), PPARA (gene 5465) (UniProt Q07869); assay: ATG_PPARa_TRANS: Attagene TRANS-FACTORIAL HepG2 Assay for human Peroxisome Proliferator-activated Receptor alpha (PPARa) (AID 2283001; active = hit-call score of the fitted dose curve at least 0.9, where 1 is the maximum;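 as to AC50: potency for gain of reporter signal over DMSO so agonist or activator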)
Summary of the method: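 Reporter transcripts quantified by RT-PCR plus capillary electrophoresis after 24 h treatment, fitted upward relative to DMSO. Cells: human HepG2 transiently carrying multiple GAL4-UAS reporter units driven by NR-Gal4 chimeras.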

[15] = target: Cellular tumor antigen p53 (Homo sapiens) (UniProt P04637); assay: ATG_p53_CIS: Attagene CIS-FACTORIAL HepG2 Assay for human p53 Transcription Factor (AID 2282994); settings: HepG2 p53 cis-element reporter, Attagene mRNA; actives raise or lower the signal
Summary of the method: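 Steps: transfect HepG2 with multiplexed cis reporter constructs; dose chemicals 24 h; extract RNA, reverse-transcribe, PCR-amplify reporter sequences; FAM-label, HpaI-digest, resolve fragments by CE. Activity fitted both directions relative to DMSO.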

[16] = target: human Peroxisome Proliferator-activated Receptor delta (PPARd), PPARD (gene 5467) (UniProt Q03181); assay: ATG_PPARd_TRANS: Attagene TRANS-FACTORIAL HepG2 Assay for human Peroxisome Proliferator-activated Receptor delta (PPARd) (AID 2283002; active = hit-call score of the fitted dose curve at least 0.9, where 1 is the maximum)
Summary of the method: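 Read-out is induced reporter mRNA, quantified by RT-PCR with fluorescent labelling and capillary electrophoresis after 24 h dosing. Cells are HepG2 transiently carrying multiple GAL4-UAS reporter units driven by exogenous NR-GAL4 chimeras; DMSO serves as baseline.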

[17] = target: human Retinoic Acid Receptor beta (RARb), RARB (gene 5915) (UniProt P10826); assay: ATG_RARb_TRANS: Attagene TRANS-FACTORIAL HepG2 Assay for human Retinoic Acid Receptor beta (AID 2283004; active = hit-call score of the fitted dose curve at least 0.9, where 1 is the maximum)
Summary of the method: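 Readout is reporter mRNA induction: RNA reverse-transcribed, PCR-amplified, FAM-labelled, HpaI-cut and resolved by capillary electrophoresis. Transiently transfected HepG2 cells carrying exogenous NR–Gal4 chimeras were dosed for 24 h; activity fitted upward relative to DMSO.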

[18] = ATG_M_32_TRANS: Attagene TRANS-FACTORIAL HepG2 Assay for M32 Transcription Factor (Internal Marker) (AID 2282984; active = hit-call score of the fitted dose curve at least 0.9, where 1 is the maximum;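 also: transcript level of a background control reporter unit measured by RT-PCR and capillary electrophoresis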); settings: HepG2 Attagene TRANS M32 internal marker reporter
Summary of the method: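 Internal background reporter in transfected HepG2: after 24 h chemical exposure, RNA reverse-transcribed, reporter cDNA amplified, fluorescently labelled and HpaI-cut, then sized by capillary electrophoresis. Gain of signal fitted against DMSO control.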

[19] = ATG_NRF2_ARE_CIS: Attagene CIS-FACTORIAL HepG2 Assay for human Nuclear Factor Erythroid 2 Related Factor 2 (NFR2) response to Antioxidant Response Elements (ARE) (AID 2282992); settings: HepG2 Attagene ARE/NRF2 reporter, transcription factor activity; actives raise or lower the signal;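 as to AC50: reporter mRNA level measured by RT-PCR and capillary electrophoresis fluorescence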
Summary of the method: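 Endogenous transcription factor activity in human liver HepG2 cells is tracked via a cis-element-driven reporter within a multiplexed set. mRNA induction is read by RT-PCR and capillary electrophoresis after 24 h, with DMSO as baseline.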

Measured: AC50

Chain of Cellular tumor antigen p53 (Homo sapiens) (P04637 whole entry, looked up, the tested form may be a part): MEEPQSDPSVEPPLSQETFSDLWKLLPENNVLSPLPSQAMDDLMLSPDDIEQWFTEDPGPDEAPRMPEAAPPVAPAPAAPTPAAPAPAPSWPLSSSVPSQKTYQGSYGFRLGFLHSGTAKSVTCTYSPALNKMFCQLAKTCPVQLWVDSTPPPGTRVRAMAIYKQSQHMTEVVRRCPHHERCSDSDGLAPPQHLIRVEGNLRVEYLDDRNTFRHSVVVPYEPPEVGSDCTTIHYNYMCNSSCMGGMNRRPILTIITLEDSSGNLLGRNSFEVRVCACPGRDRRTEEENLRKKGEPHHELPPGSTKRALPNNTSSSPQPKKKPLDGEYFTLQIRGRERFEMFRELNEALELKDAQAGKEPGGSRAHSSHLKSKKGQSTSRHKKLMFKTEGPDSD
Chain of human Peroxisome Proliferator-activated Receptor alpha (PPARa), PPARA (gene 5465) (Q07869 whole entry, looked up, the tested form may be a part): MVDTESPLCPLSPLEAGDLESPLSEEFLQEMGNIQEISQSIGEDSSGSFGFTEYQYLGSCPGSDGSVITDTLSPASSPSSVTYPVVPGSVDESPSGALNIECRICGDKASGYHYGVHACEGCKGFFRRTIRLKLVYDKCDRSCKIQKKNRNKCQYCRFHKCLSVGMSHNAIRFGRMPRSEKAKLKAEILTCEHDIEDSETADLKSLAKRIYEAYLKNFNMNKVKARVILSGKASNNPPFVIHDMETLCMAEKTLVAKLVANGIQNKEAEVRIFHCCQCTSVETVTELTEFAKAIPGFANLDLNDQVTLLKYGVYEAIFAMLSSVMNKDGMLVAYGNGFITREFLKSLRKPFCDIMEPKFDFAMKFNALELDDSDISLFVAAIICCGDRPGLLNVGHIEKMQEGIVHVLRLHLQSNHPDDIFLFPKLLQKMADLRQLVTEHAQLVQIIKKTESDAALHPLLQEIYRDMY
Chain of Transcriptional activator Myb (Homo sapiens) (P10242 whole entry, looked up): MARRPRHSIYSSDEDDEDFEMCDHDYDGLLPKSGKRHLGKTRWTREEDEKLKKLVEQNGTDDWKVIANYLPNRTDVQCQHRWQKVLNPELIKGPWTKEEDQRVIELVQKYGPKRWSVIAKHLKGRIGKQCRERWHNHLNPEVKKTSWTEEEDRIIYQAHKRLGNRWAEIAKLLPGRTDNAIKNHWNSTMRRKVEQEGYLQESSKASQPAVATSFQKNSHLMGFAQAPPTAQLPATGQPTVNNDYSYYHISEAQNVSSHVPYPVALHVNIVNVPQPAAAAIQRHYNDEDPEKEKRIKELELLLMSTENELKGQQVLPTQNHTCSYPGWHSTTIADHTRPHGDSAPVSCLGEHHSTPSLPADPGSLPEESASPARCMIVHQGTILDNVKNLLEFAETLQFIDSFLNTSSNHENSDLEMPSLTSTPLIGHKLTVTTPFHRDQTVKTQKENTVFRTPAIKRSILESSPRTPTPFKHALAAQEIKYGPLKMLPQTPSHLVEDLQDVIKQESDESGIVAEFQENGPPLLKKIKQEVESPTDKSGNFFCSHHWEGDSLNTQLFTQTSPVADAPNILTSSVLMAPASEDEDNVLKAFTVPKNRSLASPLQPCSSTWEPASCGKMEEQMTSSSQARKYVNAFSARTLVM
Chain of Nuclear respiratory factor 1 (Homo sapiens) (Q16656 whole entry, looked up): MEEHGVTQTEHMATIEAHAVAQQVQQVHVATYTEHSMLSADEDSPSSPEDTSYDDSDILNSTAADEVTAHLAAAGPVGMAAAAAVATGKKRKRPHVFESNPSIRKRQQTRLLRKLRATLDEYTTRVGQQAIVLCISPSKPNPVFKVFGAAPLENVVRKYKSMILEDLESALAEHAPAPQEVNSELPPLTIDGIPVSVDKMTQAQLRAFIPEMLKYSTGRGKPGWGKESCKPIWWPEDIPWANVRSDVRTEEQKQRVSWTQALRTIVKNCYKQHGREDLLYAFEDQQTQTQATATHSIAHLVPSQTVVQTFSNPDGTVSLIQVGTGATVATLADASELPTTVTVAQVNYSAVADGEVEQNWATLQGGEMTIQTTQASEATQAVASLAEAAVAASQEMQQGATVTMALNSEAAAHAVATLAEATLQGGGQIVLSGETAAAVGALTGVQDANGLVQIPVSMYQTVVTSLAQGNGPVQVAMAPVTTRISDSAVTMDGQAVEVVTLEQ
Chain of Myc proto-oncogene protein (Homo sapiens) (P01106 whole entry, looked up, the tested form may be a part): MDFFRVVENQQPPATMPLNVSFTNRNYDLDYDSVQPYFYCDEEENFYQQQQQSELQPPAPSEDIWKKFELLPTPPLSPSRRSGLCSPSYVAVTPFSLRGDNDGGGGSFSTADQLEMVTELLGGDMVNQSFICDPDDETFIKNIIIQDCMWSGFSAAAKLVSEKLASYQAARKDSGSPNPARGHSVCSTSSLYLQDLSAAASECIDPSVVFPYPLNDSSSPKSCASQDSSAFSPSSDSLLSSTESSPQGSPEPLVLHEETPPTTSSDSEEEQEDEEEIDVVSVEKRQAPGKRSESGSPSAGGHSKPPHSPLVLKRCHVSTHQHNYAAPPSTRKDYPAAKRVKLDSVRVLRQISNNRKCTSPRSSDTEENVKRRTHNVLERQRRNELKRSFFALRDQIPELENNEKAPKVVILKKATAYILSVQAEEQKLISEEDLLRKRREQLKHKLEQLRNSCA
Chain of Nuclear receptor subfamily 4 group A member 2 (Homo sapiens) (P43354 whole entry, looked up, the tested form may be a part): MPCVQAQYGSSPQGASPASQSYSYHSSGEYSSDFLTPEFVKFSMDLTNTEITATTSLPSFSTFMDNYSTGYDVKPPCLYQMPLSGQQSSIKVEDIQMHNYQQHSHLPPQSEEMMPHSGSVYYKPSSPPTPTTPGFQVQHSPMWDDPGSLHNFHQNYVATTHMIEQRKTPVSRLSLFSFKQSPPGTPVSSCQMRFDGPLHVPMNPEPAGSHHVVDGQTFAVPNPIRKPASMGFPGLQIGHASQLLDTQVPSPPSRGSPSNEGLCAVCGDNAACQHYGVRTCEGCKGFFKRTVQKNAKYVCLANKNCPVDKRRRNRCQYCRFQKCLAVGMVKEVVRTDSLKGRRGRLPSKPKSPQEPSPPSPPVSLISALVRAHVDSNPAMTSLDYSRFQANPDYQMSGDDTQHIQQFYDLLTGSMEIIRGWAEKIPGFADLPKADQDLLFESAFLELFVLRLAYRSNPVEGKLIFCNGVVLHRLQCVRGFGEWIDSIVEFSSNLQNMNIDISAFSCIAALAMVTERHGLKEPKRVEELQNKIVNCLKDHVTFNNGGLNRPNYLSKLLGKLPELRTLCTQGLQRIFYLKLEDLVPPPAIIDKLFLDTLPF
Chain of human Peroxisome Proliferator-activated Receptor delta (PPARd), PPARD (gene 5467) (Q03181 whole entry, looked up, the tested form may be a part): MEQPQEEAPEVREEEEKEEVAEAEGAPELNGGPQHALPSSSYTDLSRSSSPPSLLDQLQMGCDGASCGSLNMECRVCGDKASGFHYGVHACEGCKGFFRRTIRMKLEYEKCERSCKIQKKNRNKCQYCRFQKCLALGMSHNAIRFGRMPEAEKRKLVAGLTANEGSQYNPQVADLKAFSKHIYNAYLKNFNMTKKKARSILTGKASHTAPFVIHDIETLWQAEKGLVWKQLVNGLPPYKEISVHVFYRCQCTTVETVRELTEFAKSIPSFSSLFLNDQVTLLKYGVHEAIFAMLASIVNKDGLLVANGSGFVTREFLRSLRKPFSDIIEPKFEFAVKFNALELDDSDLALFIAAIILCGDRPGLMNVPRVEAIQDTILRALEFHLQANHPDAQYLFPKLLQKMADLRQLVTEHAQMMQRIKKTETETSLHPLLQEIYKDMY
Chain of human Retinoic Acid Receptor beta (RARb), RARB (gene 5915) (P10826 whole entry, looked up, the tested form may be a part): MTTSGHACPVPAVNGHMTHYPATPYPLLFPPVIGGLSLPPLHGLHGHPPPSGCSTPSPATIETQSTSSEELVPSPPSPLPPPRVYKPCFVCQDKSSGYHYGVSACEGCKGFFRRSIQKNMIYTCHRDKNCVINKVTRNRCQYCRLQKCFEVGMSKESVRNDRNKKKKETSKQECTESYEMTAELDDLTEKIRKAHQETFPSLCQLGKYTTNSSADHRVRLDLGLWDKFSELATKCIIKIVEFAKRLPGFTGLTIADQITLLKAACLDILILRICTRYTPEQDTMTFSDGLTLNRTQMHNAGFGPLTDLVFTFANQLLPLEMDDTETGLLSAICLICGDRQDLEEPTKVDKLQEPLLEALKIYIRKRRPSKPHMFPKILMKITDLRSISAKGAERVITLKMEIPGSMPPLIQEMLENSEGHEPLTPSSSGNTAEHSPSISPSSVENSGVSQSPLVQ

O=S(=O)(c1ccc(Cl)cc1)c1cc(Cl)c(Cl)cc1Cl
active: [10] 6.4 µM
not listed: [14] | [15] | [16] | [17] | [18] | [19]
inactive: all other assays above

CC[N+](CC)(CC)CC
inactive: [1] | [3] | [4] | [5] | [6] | [7] | [8] | [14]

C[C@H]1C(=O)O[C@@H]2CCN3CC=C(COC(=O)[C@](C)(O)[C@]1(C)O)[C@H]23
not listed: [2] | [9] | [10] | [11] | [12] | [13] | [18] | [19]
inactive: all other assays above

Oc1c(Cl)cc(Cl)cc1Cl
inactive: [1] | [18] | [3] | [8] | [15] | [9] | [10] | [12] | [16] | [13]
active: [14] 15.9 µM

CCN(CCO)CCO
not listed: [9] | [10] | [11] | [12] | [13] | [16] | [17] | [18]
inactive: all other assays above

C#C[C@]1(O)CC[C@H]2[C@@H]3CCC4=CC(=O)CC[C@]4(C)[C@H]3CC[C@@]21C
inactive: [1] | [3] | [4] | [5] | [6] | [7] | [19] | [8] | [15]

CCCCCCCCCCCCc1cccc(S(=O)(=O)O)c1
active: [19] 44.3 µM | [14] 30 µM
not listed: [11] | [15] | [16] | [18]
inactive: all other assays above

Oc1cccc(-c2ccccc2)c1
active: [5] 139 µM | [19] 100 µM | [10] 20 µM | [11] 37.1 µM | [12] 20 µM
not listed: [16] | [17] | [18]
inactive: all other assays above

OCCCCO
not listed: [6] | [16] | [17] | [18]
inactive: all other assays above

O=C(O)COc1cc(Cl)c(Cl)cc1Cl
not listed: [2] | [7] | [14] | [15] | [17] | [18]
inactive: all other assays above

O=NN1CCOCC1
inactive: [1] | [2] | [3] | [4] | [5] | [19] | [8] | [14] | [16]

CCCCN(CCCC)C(=S)S
active: [3] 100 µM | [4] 152 µM
inactive: [1] | [5] | [8] | [14]

Nc1ncn[nH]1
inactive: [1] | [3] | [4] | [5] | [6] | [19] | [8] | [16]

COc1ccc(N)cc1
inactive: [18] | [2] | [3] | [4] | [5] | [6] | [19] | [8] | [15] | [14]

CCCCCCCCCCCCCCC(Br)C(=O)O (centres undefined)
inactive: [18] | [5] | [6] | [15]
active: [2] 26.4 µM | [3] 163 µM | [4] 168 µM | [7] 50.4 µM | [19] 30.1 µM | [8] 161 µM | [14] 1.44 µM

c1ccc(-c2cccc(-c3ccccc3)c2)cc1
active: [2] 27.8 µM | [19] 40.9 µM | [9] 4.68 µM | [10] 20 µM | [12] 20 µM
not listed: [1] | [11] | [16] | [17] | [18]
inactive: all other assays above

CCOC(=O)C(SP(=S)(OC)OC)c1ccccc1 (centres undefined)
active: [19] 32 µM | [10] 20 µM | [12] 29.1 µM
not listed: [1] | [11] | [14] | [16] | [17]
inactive: all other assays above

O=C=Nc1ccc(Cl)cc1
active: [6] 149 µM
inactive: [18] | [2] | [3] | [5] | [7] | [19] | [8] | [15]

N#CCCC(Br)(C#N)CBr (centres undefined)
active: [5] 54.3 µM | [7] 33.4 µM | [8] 50 µM | [15] 52.8 µM | [9] 7.47 µM | [10] 5.36 µM | [12] 8.6 µM | [13] 11 µM
inactive: [2] | [3] | [4] | [6] | [19] | [14]

ClCc1ccccc1Cl
inactive: [2] | [3] | [4] | [5] | [6]
active: [19] 12.4 µM | [8] 74.7 µM

Cc1ccccc1OP(=O)(Oc1ccccc1C)Oc1ccccc1C
inactive: [3] | [4] | [5] | [6] | [15] | [16] | [13]
active: [2] 26.7 µM | [19] 8.48 µM | [8] 119 µM | [9] 5.08 µM | [10] 11.1 µM | [12] 9.39 µM

CCCCCCCCCCCCCl
inactive: [18] | [3] | [5] | [6] | [19] | [8] | [15]
